Glyco luc inh = N-linked glycosylation inhibition | actives 0.23% (n = 360,000) | AID 588692 | reporter increase, % at 12.5 µM | D54 ERlucT glycosylation luciferase reporter, 24 h; percent of 100 nM tunicamycin response;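 active = mean luciferase reporter signal, scaled so untreated is 0 and the glycosylation-blocking control 100, at or above a set limit in every replicate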;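 note: luciferase carries N-glycosylation sites so blocking glycosylation raises the light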
miR122 inh = miR-122 inhibition in Huh7 cells | Huh7 miR-122 Renilla luciferase sensor, 48 h; neutral wells = 0, positive control = 100 | AID 602342 | activation (reporter increase), % at 12.5 µM | actives 0.3% (n = 340,000);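 active = mean replicate activation score at least 90 and every replicate individually at or above 90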;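 note: higher luciferase means less miR-122 activity so hits act as miR-122 inhibitors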
FID counter = counter-screen for HCV NS3 helicase inhibitors: DNA intercalator displacement; DNA fluorescent intercalator displacement, fluorescence; inhibition, % at 7.9 µM; actives 0.17% (n = 290,000); AID 1845; in the data active = inhibition above about 37%;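 note: higher means more ethidium bromide displaced from hairpin DNA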
RAD54 branch = inhibitors of human RAD54 branch migration | RAD54 Holliday junction branch migration, FAM/BHQ fluorescence | Q92698 | inhibition, % at 10.4 µM | actives 0.14% (n = 360,000);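 active = mean normalized replicate activity at least 40 and at least half of replicates scoring 40 or more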;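 note: inhibitors cause a drop in the FAM fluorescence signal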
RAD52 inh = inhibitors of human RAD52 DNA annealing. P43351. actives 0.46% (n = 360,000). inhibition, % at 18.7 µM. recombinant RAD52 DNA annealing, FRET fluorescence;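 active = every replicate showing at least 50% inhibition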
Target sequence (P43351 whole entry, looked up): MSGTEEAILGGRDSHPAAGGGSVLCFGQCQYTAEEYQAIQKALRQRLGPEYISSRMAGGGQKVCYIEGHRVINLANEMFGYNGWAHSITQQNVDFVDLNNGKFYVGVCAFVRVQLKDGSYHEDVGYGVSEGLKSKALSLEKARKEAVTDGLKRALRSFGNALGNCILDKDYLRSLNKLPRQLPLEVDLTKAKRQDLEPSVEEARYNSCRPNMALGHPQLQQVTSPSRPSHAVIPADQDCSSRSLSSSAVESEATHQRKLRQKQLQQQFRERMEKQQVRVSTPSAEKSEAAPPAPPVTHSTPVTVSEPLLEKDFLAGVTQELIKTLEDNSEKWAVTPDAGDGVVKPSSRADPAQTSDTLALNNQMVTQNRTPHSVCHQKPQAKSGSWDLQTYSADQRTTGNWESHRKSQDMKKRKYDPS
CendR NRP1 mod = modulators of CendR peptide binding to human neuropilin-1; actives 0.85% (n = 360,000); inhibition, % at 25 µM; FAM-RPARPAR peptide binding to NRP-1, fluorescence polarization;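 active = inhibition or corrected inhibition above about 18%, plus a signal ratio from 0.5 to 1.5, limit read from the data, passing the limit was not always enough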
Numbers stand for hits; 0 = inactive; - = not tested or not shown; [ ] = another dose, or the depositor's remark. A selection: hits, their analogues and other compounds. The true share with any hit is near 1.5%.

SMILES	Glyco luc inh	miR122 inh	FID counter	RAD54 branch	RAD52 inh	CendR NRP1 mod
COc1ccc(C)cc1S(=O)(=O)NC1CCCC1	0	170	0	0	-	0
C[C@@H]1CN([C@@H](C)CO)C(=O)c2cc(NC(=O)Nc3ccc(C(F)(F)F)cc3)ccc2O[C@@H](C)CCCCO[C@H]1CN(C)C	-	0	-	-	-	-
COc1ccc(S(=O)(=O)Nc2cc(C)ccc2OC)cc1C	0	114	0	0	-	0
Cc1cc(=O)oc2cc(NC(=O)C(CCCN=C(N)N)NC(=O)OCc3ccccc3)ccc12 (configuration not stated)	0	0	41.3	0	0	0
O=C(Nc1ccc(N2CCOCC2)cc1)c1cc(-n2cnnc2)ccc1Cl	0	-	0	0	0	26.2
C[C@@H]1CCCCO[C@@H](CN(C)C(=O)Nc2ccccc2)[C@@H](C)CN([C@@H](C)CO)C(=O)c2cc(NS(=O)(=O)c3ccc(Cl)cc3)ccc2O1	-	0	-	0	0	-
COc1cccc(NC(=O)Nc2ccc3c(c2)C(=O)N(C)C[C@H](OC)[C@H](C)CN(C)[C@H](C)CO3)c1	-	-	-	0	89	-
C=CCc1cc(Cl)ccc1OCCNCCOC	0	-	0	-	0	0
O=[N+]([O-])c1ccc(-n2nnnc2CN2CCOCC2)cc1	0	-	0	-	0	0
COc1ccc(S(=O)(=O)N2CCCN(CC(=O)Nc3ccc(NC(C)=O)cc3)CC2)cc1	0	0	0	0	0	39
COc1ccc(C(=O)/C=C/c2ccc(OC(=O)c3cc(OC)c(OC)c(OC)c3)cc2)cc1	42	0	0	0	0	0
CCOc1ccc(CC(=N)C2=C(O)CC(C)(C)CC2=O)cc1OCC	0	133	0	0	-	0
CC(CCc1ccccc1)NC(=O)c1ccc(NC(=O)c2ccccc2)cc1 (configuration not stated)	26	0	0	0	0	0
CCOC(=O)C1=C(N)Oc2cc(O)ccc2C1c1cccnc1 (configuration not stated)	0	0	0	0	-	0
CCNC(=O)C[C@@H]1C=C[C@H](NC(=O)C2CC2)[C@H](CO)O1	-	-	-	0	0	-
Cc1csc(NC(=O)c2cc(-c3ccccc3)nc3ccccc23)n1	0	-	0	-	-	35
COc1ccc2nc(NC(=O)c3cc(S(=O)(=O)N4CCOCC4)ccc3C)sc2c1	0	0	0	0	-	26
COc1cccc(NS(=O)(=O)c2c(C)cc(C)cc2C)c1	0	399	0	0	-	0
CC(=O)Nc1ccc(C(=O)NNC(=O)c2csc(N3CCOCC3)n2)cc1	0	0	-	0	0	0
COCCNc1oc(/C=C/c2cccs2)nc1S(=O)(=O)c1ccccc1	0	0	-	0	0	0
C=CCn1c(NC(=O)c2ccccc2)nc2ccccc21	0	-	0	0	0	26
CC(=O)Nc1ccc(S(=O)(=O)NCC(=O)NCCCc2ccccc2)cc1	0	0	0	0	0	0
CCCC(=O)Nc1ccc2c(c1)OC[C@H](C)N(Cc1ccccn1)C[C@@H](C)[C@@H](OC)CN(C)C2=O	-	-	-	0	0	-
Cc1cc(S(=O)(=O)Nc2cccnc2)c(C)s1	0	0	0	0	-	0
Clc1ccc(-n2nnc(-c3cccnc3)n2)cc1Cl	0	0	0	0	0	0
SMILES	Glyco luc inh	miR122 inh	FID counter	RAD54 branch	RAD52 inh	CendR NRP1 mod
COc1ccc(NC(=O)Nc2ccc3c(c2)CC(=O)N([C@H](C)CO)C[C@H](C)[C@@H](CN(C)S(=O)(=O)c2ccccc2)O3)cc1	-	0	-	-	0	-
COc1ccc(CCNC(=O)Nc2nc(C(N)C3CCCCC3)cs2)cc1OC (configuration not stated)	0	0	-	0	0	17.4
CCOc1ccc(Br)cc1C1=NN(C(C)=O)C(c2ccc([N+](=O)[O-])s2)O1 (configuration not stated)	36	0	0	0	0	0
O=C(Nc1ccccc1F)N1C[C@@H]2N[C@H](C1)C2c1ccc(/C=C/c2ccccc2)cc1 (some centres not stated)	-	-	-	-	69.1	-
Cc1ccc(NCC(=O)N/N=C/c2cccc(Oc3ccccc3)c2)cc1	0	0	0	0	-	40.6
C[C@@H]1CN([C@@H](C)CO)C(=O)c2cccc(N(C)C)c2O[C@@H]1CN(C)Cc1ccc(C(=O)Nc2ccccc2N)cc1	-	109[16.7 µM]	-	0	0	-
C[C@@H]1CCCCO[C@@H](CN(C)Cc2ccc(C(=O)O)cc2)[C@H](C)CN([C@@H](C)CO)C(=O)c2cc(NC(=O)c3ccncc3)ccc2O1	-	0	-	0	104	-

Screening data deposited in PubChem by several laboratories.
